Laboratory results published in the supplement of paper PMC11732987, “Enantioselective OTUD7B fragment discovery through chemoproteomics screening and high-throughput optimisation” (Communications Chemistry, 2025).

How the values were obtained:
Experiment in all cases: log2 ratio of Biotin-Ahx-Ub-VS probe labelling (fragment/DMSO); higher = less target engagement (more negative = stronger competition), active = hit call of the paper (q ≤ 0.05, log2 ratio ≤ -1)
Details in all cases: compound concentration: 200 uM; treatment time: 3 h
[1] = molecular target: T1, USP42 (UniProt Q9H9J4)
T1 sequence (whole entry): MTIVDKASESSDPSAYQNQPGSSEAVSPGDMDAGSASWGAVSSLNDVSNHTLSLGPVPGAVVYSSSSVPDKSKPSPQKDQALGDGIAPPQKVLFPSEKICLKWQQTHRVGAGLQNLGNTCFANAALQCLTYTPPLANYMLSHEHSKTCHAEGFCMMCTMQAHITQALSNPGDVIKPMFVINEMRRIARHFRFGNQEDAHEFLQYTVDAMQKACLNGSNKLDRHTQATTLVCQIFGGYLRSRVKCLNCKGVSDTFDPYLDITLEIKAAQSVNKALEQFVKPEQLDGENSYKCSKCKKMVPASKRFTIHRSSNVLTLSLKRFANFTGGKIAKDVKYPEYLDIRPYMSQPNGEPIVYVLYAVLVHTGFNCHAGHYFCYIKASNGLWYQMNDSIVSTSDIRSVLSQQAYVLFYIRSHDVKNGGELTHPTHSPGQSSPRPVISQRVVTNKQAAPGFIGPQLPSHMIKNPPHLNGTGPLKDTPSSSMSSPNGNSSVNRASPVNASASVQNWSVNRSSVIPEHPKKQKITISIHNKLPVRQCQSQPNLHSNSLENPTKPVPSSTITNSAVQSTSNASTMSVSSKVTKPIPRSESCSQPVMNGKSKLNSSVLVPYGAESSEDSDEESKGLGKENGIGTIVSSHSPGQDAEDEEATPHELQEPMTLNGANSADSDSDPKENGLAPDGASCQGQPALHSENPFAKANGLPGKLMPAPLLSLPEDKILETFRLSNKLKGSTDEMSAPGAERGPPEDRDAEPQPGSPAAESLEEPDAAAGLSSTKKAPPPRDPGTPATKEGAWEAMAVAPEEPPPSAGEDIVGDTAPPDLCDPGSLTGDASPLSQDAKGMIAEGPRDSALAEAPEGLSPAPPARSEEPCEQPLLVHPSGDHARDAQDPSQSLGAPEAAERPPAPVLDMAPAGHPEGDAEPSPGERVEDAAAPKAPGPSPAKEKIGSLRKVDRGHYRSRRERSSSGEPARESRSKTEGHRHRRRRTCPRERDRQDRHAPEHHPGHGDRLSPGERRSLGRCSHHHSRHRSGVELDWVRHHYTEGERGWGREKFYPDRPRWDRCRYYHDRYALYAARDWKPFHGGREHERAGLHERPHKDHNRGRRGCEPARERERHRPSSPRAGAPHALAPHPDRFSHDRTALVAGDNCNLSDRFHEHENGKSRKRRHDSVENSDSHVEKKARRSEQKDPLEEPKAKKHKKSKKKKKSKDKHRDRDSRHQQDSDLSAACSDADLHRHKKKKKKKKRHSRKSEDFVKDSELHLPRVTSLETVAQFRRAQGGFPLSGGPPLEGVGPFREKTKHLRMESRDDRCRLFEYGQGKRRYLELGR
Summary of the method: (§1)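 Global-median-normalised Spectronaut label-free quantities were compared by unpaired t-test, and values are average log2 ratios of fragment over vehicle. Only proteins with ≥2 unique peptides were used. HEK293T lysate (495 µg per sample) was treated in triplicate with fragment at 200 µM or vehicle for 3 h and then with Biotin-Ahx-Ub-VS at 0.5 µM final for 1 h. Labelled DUBs were then NeutrAvidin-enriched, digested with LysC and trypsin, and run by diaPASEF LC-MS/MS.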

[2] = molecular target: USP46 (UniProt P62068)
Chain of USP46 (P62068 whole entry): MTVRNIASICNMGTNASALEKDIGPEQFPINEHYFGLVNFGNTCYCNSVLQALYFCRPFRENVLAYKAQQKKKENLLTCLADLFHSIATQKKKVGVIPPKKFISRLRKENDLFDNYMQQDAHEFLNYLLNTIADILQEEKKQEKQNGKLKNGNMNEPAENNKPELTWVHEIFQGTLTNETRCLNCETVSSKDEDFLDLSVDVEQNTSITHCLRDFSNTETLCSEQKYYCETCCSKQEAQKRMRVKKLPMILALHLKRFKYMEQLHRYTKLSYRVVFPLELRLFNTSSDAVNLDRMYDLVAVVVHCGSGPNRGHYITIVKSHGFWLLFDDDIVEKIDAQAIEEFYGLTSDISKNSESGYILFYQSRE
Summary of the method: as §1

[3] = molecular target: T2, USP47 (UniProt Q96K76)
T2 sequence (whole entry): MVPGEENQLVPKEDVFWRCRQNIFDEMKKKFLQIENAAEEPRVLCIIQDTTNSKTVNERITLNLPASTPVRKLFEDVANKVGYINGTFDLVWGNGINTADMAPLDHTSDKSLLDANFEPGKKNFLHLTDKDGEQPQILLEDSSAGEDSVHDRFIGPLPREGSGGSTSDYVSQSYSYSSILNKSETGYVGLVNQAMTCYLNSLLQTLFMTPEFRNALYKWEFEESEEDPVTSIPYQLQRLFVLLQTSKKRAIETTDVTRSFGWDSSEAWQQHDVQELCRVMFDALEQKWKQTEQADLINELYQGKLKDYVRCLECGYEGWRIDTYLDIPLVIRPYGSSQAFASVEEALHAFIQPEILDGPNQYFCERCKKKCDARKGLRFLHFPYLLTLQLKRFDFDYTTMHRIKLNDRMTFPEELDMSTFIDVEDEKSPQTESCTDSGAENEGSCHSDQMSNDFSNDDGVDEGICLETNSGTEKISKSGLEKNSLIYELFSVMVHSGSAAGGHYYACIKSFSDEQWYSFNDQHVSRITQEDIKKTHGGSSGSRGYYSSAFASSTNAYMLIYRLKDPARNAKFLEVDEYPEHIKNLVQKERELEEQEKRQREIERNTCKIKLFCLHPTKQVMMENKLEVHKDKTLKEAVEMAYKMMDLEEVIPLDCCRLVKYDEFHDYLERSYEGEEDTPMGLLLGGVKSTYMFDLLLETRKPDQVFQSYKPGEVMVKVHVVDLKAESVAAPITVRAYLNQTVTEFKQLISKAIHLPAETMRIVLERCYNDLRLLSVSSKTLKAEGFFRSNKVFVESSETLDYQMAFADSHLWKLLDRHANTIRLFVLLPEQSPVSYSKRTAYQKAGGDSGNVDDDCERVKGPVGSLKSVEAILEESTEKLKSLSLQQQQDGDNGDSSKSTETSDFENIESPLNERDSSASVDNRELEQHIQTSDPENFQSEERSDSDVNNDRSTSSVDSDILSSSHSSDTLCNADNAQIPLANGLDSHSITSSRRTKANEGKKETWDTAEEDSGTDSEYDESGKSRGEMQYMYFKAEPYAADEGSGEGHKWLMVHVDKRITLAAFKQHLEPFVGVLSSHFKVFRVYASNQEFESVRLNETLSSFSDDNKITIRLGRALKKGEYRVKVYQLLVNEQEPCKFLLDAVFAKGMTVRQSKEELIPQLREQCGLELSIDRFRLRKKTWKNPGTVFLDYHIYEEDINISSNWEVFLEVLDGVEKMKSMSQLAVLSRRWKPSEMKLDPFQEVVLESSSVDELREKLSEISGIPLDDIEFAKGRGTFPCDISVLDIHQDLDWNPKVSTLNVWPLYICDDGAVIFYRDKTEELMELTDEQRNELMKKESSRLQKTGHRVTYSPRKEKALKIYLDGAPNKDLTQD
Summary of the method: as §1

[4] = molecular target: T3, USP48 (UniProt Q86UV5)
T3 sequence (whole entry): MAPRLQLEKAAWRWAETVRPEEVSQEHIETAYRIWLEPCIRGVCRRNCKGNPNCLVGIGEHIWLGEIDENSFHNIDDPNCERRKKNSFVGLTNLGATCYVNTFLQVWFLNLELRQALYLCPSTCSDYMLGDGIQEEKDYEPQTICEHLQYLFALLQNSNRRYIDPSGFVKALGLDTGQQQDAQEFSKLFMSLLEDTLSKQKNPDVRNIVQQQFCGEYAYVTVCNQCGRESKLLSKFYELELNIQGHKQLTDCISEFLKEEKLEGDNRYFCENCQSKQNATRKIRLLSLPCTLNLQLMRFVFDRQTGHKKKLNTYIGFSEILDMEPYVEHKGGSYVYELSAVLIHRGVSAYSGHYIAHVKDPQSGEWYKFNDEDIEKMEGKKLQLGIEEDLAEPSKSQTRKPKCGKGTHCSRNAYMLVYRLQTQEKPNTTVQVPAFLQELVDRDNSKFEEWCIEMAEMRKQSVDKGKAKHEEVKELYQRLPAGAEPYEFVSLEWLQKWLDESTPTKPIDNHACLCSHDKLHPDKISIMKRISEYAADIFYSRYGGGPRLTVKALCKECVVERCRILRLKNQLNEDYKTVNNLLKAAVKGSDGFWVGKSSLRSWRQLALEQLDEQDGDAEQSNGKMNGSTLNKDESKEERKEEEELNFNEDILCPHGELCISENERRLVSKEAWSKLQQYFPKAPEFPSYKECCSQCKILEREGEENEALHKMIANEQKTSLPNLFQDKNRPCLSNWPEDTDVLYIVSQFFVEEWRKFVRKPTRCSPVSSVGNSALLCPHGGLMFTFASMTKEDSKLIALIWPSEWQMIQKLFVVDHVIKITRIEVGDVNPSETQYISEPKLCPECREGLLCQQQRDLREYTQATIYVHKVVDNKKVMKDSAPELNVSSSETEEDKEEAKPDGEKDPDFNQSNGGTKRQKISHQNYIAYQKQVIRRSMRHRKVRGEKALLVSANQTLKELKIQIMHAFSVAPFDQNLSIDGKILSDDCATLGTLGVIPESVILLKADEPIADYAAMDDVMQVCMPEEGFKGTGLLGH
Summary of the method: as §1

[5] = molecular target: T4, USP5 (UniProt P45974)
T4 sequence (whole entry): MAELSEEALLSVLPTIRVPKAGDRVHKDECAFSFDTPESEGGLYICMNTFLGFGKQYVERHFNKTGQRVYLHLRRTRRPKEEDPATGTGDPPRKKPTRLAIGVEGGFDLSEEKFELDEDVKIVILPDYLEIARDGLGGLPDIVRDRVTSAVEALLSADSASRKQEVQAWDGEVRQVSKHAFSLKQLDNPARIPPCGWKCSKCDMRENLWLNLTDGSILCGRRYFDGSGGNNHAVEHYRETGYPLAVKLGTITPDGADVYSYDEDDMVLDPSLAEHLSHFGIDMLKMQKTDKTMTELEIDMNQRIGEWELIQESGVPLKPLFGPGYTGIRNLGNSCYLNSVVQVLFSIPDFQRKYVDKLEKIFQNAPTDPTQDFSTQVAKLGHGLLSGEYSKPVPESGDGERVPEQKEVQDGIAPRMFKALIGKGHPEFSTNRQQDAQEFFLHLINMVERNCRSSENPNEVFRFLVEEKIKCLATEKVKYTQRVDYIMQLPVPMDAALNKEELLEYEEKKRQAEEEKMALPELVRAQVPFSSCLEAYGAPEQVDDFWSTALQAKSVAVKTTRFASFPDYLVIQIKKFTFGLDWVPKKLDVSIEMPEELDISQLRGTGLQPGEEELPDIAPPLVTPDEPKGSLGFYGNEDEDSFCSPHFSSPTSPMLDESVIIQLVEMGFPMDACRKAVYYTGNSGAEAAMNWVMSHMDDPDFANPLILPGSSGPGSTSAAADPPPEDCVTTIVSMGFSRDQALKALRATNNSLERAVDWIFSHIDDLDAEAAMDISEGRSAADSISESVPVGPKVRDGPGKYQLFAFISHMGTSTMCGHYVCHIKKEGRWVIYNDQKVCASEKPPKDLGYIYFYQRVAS
Summary of the method: as §1

[6] = molecular target: USP54 (UniProt Q70EL1)
Chain of USP54 (Q70EL1 whole entry): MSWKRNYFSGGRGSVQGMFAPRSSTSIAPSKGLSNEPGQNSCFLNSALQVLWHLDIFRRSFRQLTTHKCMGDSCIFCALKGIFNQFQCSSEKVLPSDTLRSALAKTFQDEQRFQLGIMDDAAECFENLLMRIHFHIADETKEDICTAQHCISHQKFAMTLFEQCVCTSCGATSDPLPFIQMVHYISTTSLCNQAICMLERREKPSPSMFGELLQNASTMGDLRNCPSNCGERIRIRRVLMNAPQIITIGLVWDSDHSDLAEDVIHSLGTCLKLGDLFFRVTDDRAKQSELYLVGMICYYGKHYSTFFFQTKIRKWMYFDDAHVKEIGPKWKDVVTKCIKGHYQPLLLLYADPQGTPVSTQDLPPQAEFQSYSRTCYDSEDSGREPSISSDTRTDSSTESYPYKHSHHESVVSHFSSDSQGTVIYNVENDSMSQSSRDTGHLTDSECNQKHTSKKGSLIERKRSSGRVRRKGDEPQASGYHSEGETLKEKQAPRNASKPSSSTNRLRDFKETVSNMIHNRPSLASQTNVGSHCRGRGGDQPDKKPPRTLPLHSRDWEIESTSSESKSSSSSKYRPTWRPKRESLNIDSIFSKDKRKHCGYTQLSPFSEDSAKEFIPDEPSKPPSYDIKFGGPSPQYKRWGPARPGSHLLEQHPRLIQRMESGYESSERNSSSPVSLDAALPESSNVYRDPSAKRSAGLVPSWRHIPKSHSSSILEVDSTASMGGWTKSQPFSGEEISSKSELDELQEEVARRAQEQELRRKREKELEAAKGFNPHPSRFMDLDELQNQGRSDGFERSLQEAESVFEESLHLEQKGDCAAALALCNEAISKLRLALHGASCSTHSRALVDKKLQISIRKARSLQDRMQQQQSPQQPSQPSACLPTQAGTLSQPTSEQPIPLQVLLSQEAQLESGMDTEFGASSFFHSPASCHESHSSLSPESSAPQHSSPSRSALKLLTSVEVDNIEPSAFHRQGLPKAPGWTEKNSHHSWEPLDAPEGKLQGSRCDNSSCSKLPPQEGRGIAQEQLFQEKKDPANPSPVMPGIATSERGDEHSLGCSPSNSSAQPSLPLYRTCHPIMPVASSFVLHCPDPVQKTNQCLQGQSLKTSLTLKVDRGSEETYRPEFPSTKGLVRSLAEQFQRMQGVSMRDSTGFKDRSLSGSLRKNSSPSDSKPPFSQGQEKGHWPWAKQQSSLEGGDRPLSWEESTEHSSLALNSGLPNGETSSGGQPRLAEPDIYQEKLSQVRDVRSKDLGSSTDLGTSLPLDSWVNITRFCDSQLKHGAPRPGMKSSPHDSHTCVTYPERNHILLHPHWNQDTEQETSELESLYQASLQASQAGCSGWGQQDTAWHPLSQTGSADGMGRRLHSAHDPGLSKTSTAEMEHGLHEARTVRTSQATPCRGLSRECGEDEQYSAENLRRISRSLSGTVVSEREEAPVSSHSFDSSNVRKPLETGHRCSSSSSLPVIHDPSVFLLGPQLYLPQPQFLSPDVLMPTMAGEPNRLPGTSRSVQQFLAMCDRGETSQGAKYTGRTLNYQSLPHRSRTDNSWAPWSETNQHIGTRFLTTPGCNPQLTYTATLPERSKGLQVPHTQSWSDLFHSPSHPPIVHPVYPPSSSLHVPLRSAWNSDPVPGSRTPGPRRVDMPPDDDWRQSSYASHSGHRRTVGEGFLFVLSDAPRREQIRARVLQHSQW
Summary of the method: as §1

[7] = molecular target: USP7 (UniProt Q93009)
Chain of USP7 (Q93009 whole entry, looked up): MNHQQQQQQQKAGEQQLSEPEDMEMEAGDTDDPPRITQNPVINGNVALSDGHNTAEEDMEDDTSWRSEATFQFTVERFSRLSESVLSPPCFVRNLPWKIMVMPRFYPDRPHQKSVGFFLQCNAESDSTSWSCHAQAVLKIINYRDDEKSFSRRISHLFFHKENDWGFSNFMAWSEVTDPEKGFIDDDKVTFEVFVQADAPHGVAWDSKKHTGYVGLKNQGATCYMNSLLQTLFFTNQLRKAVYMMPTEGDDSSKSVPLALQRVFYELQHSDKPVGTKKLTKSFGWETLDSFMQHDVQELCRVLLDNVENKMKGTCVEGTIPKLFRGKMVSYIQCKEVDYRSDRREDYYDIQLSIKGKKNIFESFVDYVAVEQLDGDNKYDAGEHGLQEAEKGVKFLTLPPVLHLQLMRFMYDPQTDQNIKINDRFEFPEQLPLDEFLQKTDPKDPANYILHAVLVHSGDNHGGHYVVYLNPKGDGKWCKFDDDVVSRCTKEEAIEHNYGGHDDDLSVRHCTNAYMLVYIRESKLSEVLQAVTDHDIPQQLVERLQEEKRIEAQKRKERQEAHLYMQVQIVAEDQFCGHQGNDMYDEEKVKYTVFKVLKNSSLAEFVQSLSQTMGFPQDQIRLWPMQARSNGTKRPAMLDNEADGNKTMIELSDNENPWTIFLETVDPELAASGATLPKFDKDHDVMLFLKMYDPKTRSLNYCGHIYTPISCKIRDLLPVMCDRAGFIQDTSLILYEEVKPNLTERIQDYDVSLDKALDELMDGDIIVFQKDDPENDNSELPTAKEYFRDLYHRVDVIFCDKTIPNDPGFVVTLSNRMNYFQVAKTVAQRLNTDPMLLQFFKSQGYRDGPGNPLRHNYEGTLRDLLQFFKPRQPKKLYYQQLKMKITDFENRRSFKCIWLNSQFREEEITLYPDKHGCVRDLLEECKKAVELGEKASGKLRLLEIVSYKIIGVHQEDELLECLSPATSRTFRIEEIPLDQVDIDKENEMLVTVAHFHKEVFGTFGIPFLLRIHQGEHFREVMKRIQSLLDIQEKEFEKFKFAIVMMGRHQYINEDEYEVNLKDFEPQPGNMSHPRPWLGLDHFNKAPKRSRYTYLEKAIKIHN
Summary of the method: as §1

[8] = molecular target: T5, USP8 (UniProt P40818)
T5 sequence (whole entry): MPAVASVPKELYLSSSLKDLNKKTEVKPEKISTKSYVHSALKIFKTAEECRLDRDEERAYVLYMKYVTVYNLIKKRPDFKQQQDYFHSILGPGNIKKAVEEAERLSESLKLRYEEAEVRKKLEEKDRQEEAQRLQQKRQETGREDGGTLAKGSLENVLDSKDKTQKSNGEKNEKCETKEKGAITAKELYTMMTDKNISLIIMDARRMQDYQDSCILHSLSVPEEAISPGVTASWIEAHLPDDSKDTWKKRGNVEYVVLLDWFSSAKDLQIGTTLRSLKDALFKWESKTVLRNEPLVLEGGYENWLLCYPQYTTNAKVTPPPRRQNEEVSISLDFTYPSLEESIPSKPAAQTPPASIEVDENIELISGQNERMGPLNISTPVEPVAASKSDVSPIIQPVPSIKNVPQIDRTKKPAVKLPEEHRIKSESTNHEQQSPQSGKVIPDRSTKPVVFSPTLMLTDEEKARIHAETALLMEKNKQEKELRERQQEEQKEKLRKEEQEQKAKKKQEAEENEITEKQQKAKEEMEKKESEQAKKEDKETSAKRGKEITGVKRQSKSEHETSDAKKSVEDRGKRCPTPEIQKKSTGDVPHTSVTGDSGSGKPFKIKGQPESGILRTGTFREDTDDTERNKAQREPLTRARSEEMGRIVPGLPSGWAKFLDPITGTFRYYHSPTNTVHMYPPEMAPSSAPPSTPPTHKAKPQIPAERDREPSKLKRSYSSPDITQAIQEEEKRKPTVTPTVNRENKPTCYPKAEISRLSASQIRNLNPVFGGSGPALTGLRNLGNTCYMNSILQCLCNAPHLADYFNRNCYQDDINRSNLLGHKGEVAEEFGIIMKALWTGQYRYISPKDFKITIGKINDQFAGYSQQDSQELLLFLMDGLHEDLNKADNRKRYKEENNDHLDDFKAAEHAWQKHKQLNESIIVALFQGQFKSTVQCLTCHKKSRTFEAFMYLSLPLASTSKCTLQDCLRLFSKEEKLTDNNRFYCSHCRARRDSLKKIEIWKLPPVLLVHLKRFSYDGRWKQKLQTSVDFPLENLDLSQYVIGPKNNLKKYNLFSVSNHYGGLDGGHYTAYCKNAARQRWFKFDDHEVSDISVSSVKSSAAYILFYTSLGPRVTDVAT
Summary of the method: as §1

[9] = molecular target: USP9X (UniProt Q93008)
Summary of the method: as §1

[10] = molecular target: UniProt O00487
Chain of UniProt O00487 (O00487 whole entry): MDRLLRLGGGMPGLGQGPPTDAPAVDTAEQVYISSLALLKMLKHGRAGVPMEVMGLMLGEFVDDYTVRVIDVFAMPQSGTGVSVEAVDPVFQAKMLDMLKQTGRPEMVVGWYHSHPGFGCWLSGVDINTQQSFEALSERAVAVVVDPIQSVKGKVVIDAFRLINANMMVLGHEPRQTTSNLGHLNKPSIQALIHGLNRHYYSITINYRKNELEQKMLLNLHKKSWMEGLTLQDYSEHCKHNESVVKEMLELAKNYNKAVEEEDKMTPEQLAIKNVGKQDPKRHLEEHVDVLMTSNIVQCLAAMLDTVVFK
Summary of the method: as §1

Measured: log2 ratio of Biotin-Ahx-Ub-VS probe labelling

Cc1cccc(C)c1NC(=O)CCl
inactive: [1] -0.0226 | [2] -0.0272 | [3] 0.139 | [4] -0.538 | [5] -0.194 | [6] 0.412 | [7] -0.264 | [8] -0.461 | [9] -0.187 | [10] -0.00227
